According to PubChem BioAssay (Tox21):
Several values for one entry are separate records, joined by “and”; a condition that tells them apart may be missing. Identical values can stand only once. The source holds several records for some structures; these can differ, active in one and inactive in another. Activity calls are given as the source filed them. Where a call stands in place of a potency, no number is given. Unless noted, calls come from the whole dose curve; as a rule, active = well fitted curve in the direction sought with a large enough effect in the repeat runs; inconclusive = weak or mixed curves; inactive = no such curve, though single readings can be large; an effect the other way counts as inactive or inconclusive.

Tests used:
[1] = target: Estrogen receptor (Homo sapiens) (UniProt P03372); experiment: qHTS assay to identify small molecule antagonists of the estrogen receptor alpha (ER-alpha) signaling pathway (AID 743069; active = well fitted curve in the direction sought with a large enough effect in the signal ratio in the repeat runs, not every such curve was filed as active; inconclusive = weak or mixed curves, or effect the other way; inactive = no such curve, though single readings can be large or run the other way; the % refers to the signal ratio; note: potency is the fitted concentration of half-maximal effect)
Procedure, shortened: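 Fluorescence intensity from a beta-lactamase FRET substrate served as the read-out. Cells: HEK293 with stably integrated ER-alpha-UAS-bla reporter. Agonist 17beta-estradiol was co-added with compounds; incubation 18 hr at 37C, substrate 2 hr at room temperature.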

[2] = qHTS assay to identify small molecule antagonists of the estrogen receptor alpha (ER-alpha) signaling pathway - cell viability counter screen (AID 743074; calls by dose curve; note: nearly all actives have a fitted effect of over 45% in size; note: potency is the fitted concentration of half-maximal effect)
[3] = target: Estrogen receptor (Homo sapiens) (UniProt P03372); experiment: qHTS assay to identify small molecule agonists of the estrogen receptor alpha (ER-alpha) signaling pathway (AID 743075; calls by dose curve)
[4] = target: Estrogen receptor (Homo sapiens) (UniProt P03372); experiment: qHTS assay to identify small molecule agonists of the estrogen receptor alpha (ER-alpha) signaling pathway using the BG1 cell line (AID 743079); note: nearly all actives have a fitted effect of over 20% in size; note: potency is the fitted concentration of half-maximal effect
[5] = qHTS assay to identify small molecule antagonists of the estrogen receptor alpha (ER-alpha) signaling pathway using the BG1 cell line (AID 743080; calls by dose curve;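 note: BG1 cells stimulated with 17beta-estradiol alongside compound; nearly all actives have a fitted effect of over 25% in size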; note: potency is the fitted concentration of half-maximal effect)
Procedure, shortened: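 Luciferase inhibition measured with ONE-Glo after 30 min at RT in BG1Luc4E2 cells given test compounds and 17beta-estradiol for 21.5 h at 37 C; CellTiter-Fluor viability read in the same wells beforehand.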

[6] = qHTS assay to identify small molecule antagonists of the estrogen receptor alpha (ER-alpha) signaling pathway using the BG1 cell line - cell viability counter screen (AID 743081);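 note: compound given together with 17beta-estradiol as the ER stimulus; nearly all actives have a fitted effect of over 45% in size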; note: potency is the fitted concentration of half-maximal effect
Aromatase (Homo sapiens) = Aromatase (Homo sapiens) (UniProt P11511); experiment: qHTS assay to identify aromatase inhibitors (AID 743083); note: nearly all actives have a fitted effect of over 55% in size; note: potency is the fitted concentration of half-maximal effect
[7] = qHTS assay to identify aromatase inhibitors - cell viability counter screen (AID 743084);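 note: cells stimulated with testosterone during compound exposure; nearly all actives have a fitted effect of over 55% in size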; note: potency is the fitted concentration of half-maximal effect
[8] = target: Aryl hydrocarbon receptor (Homo sapiens) (UniProt P35869); experiment: qHTS assay to identify small molecule that activate the aryl hydrocarbon receptor (AhR) signaling pathway (AID 743085); note: nearly all actives have a fitted effect of over 15% in size; note: potency is the fitted concentration of half-maximal effect;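 for activation: HG2L7.5c1 human HepG2 liver cells with stably integrated DRE-driven firefly reporter; series mostly up to about 70 µM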
Procedure, shortened: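 HepG2 cells (HG2L7.5c1) stably carrying a firefly luciferase reporter driven by 20 dioxin responsive elements were exposed to compound for 24 h at 37C after a 5 h settling period; luminescence rise (ONE-Glo) indicated activation.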

[9] = qHTS assay to identify small molecule that activate the aryl hydrocarbon receptor (AhR) signaling pathway - cell viability counter screen (AID 743086); note: nearly all actives have a fitted effect of over 45% in size; note: potency is the fitted concentration of half-maximal effect
Procedure, shortened: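 Cytotoxicity counter screen: CellTiter-Fluor signal (30 min, 37 C) in 4000 HepG2 cells/well carrying the DRE-luciferase reporter, following 24 h compound exposure at 37 C.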

[10] = target: Peroxisome proliferator-activated receptor gamma (Homo sapiens) (UniProt P37231); experiment: qHTS assay to identify small molecule agonists of the peroxisome proliferator-activated receptor gamma (PPARg) signaling pathway (AID 743094; active = well fitted activation curve with a large enough effect in the signal ratio in the repeat runs, not every such curve was filed as active; inconclusive = weak or mixed curves, or effect the other way; inactive = no such curve, though single readings can be large or run the other way; the % refers to the signal ratio)
Procedure, shortened: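 Cell-based bla reporter, HEK293H background, PPARg-driven UAS. Pre-incubation 5 h, 37C, 5% CO2. Compound 17 h, 37C. Substrate 1 h RT; fluorescence.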

[11] = target: Peroxisome proliferator-activated receptor gamma (Homo sapiens) (UniProt P37231); experiment: qHTS assay to identify small molecule antagonists of the peroxisome proliferator-activated receptor gamma (PPARg) signaling pathway (AID 743191; calls by dose curve; note: series mostly up to about 63 µM; nearly all actives have a fitted effect of over 30% in size)
Procedure, shortened: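 Beta-lactamase reporter under UAS control in HEK293H PPARg-bla cells; compound treatment 17 h at 37C. Read-out: fluorescence intensity after 1 h room-temperature incubation with LiveBLAzer B/G FRET substrate.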

[12] = qHTS assay to identify small molecule antagonists of the peroxisome proliferator-activated receptor gamma (PPARg) signaling pathway - cell viability counter screen (AID 743194); note: nearly all actives have a fitted effect of over 55% in size
Procedure, shortened: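 Viability was measured as CellTiter-Glo luminescence in GeneBLAzer PPARg UAS-bla HEK293H cells. These cells had been exposed 17 h at 37 C to compounds together with rosiglitazone at 50 nM final, with the beta-lactamase readout taken in the same wells.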

[13] = qHTS assay for small molecule agonists of the antioxidant response element (ARE) signaling pathway - cell viability counter screen (AID 743203; calls by dose curve; note: nearly all actives have a fitted effect of over 55% in size)
Procedure, shortened: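 Measured in the same wells as the beta-lactamase ARE reporter, this read-out is CellTiter-Glo luminescence from HepG2 ARE-bla cells given compounds for 16 hrs.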

[14] = qHTS assay for small molecule activators of the heat shock response signaling pathway - cell viability counter screen (AID 743209); note: nearly all actives have a fitted effect of over 50% in size
Procedure, shortened: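 Same-well multiplex: after 2.5 h room-temperature incubation with LiveBLAzer B/G substrate and fluorescence reading, CellTiter-Glo reagent was added to HSE-bla HeLa cells that had received compound for 5 h at 37 C; luminescence read after 30 min.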

[15] = qHTS assay for small molecule activators of the heat shock response signaling pathway (AID 743210; active = well fitted activation curve with a large enough effect in the signal ratio in the repeat runs, with a control signal flat, not every such curve was filed as active; inconclusive = weak or mixed curves; the % refers to the signal ratio;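 note: HeLa cells with beta-lactamase reporter driven by heat shock elements; series mostly up to about 63 µM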)
Procedure, shortened: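 Fluorescence from a cleaved B/G FRET substrate (2.5 h, room temp) reports HSE-driven beta-lactamase in HeLa cells treated 5 h at 37 C with DMSO-dissolved compounds.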

[16] = qHTS assay to identify small molecule agonists of the peroxisome proliferator-activated receptor delta (PPARd) signaling pathway - cell viability counter screen (AID 743211); note: nearly all actives have a fitted effect of over 55% in size
Procedure, shortened: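 PPARd-bla HEK293H cells (UAS-beta-lactamase reporter) were treated with compounds for 17 h at 37 C. Viability was then read in the same wells by CellTiter-Glo luminescence after 30 min at room temperature.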

[17] = qHTS assay to identify small molecule antagonists of the thyroid receptor (TR) signaling pathway (AID 743065); note: nearly all actives have a fitted effect of over 55% in size; note: potency is the fitted concentration of half-maximal effect
Procedure, shortened: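 Antagonism measured as loss of luciferase signal in GH3 cells stably carrying a TRE-luciferase reporter, co-treated with compound and T3 (1 nM final) for 23.5 h at 37 C. Viability was read in the same well by CellTiter-Fluor.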

[18] = tested on: thyroid hormone receptor (rat, GH3 cells); experiment: qHTS assay to identify small molecule agonists of the thyroid receptor (TR) signaling pathway (AID 743066; calls by dose curve)
[19] = qHTS assay for small molecule agonists of the antioxidant response element (ARE) signaling pathway (AID 743202; active = well fitted activation curve with a large enough effect in the signal ratio in the repeat runs, not every such curve was filed as active; inconclusive = weak or mixed curves, or effect the other way; inactive = no such curve, though single readings can be large or run the other way; the % refers to the signal ratio)
Procedure, shortened: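 Beta-lactamase reporter activity, read as fluorescence intensity, reflects ARE/Nrf2 pathway induction in HepG2 cells after 16 h compound exposure at 37 C; substrate loading was 2 h at room temperature.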

Estrogen receptor (Homo sapiens), sequence (P03372 whole entry, looked up): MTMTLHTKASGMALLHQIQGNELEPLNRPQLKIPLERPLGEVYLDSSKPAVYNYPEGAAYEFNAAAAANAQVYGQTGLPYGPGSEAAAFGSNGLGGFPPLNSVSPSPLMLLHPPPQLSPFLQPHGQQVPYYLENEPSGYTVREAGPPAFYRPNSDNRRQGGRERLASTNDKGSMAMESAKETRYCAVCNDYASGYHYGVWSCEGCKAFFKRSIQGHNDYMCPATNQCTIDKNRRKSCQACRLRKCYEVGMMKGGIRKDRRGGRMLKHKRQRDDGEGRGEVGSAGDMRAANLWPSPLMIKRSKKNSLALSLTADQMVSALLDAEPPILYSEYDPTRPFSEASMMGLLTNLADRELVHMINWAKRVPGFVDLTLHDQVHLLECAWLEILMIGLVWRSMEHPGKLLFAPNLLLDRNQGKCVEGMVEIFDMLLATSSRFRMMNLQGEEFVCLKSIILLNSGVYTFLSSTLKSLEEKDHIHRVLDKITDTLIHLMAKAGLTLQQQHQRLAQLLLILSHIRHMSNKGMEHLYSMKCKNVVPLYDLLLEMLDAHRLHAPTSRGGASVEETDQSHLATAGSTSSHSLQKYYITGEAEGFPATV
Aryl hydrocarbon receptor (Homo sapiens), sequence (P35869 whole entry, looked up): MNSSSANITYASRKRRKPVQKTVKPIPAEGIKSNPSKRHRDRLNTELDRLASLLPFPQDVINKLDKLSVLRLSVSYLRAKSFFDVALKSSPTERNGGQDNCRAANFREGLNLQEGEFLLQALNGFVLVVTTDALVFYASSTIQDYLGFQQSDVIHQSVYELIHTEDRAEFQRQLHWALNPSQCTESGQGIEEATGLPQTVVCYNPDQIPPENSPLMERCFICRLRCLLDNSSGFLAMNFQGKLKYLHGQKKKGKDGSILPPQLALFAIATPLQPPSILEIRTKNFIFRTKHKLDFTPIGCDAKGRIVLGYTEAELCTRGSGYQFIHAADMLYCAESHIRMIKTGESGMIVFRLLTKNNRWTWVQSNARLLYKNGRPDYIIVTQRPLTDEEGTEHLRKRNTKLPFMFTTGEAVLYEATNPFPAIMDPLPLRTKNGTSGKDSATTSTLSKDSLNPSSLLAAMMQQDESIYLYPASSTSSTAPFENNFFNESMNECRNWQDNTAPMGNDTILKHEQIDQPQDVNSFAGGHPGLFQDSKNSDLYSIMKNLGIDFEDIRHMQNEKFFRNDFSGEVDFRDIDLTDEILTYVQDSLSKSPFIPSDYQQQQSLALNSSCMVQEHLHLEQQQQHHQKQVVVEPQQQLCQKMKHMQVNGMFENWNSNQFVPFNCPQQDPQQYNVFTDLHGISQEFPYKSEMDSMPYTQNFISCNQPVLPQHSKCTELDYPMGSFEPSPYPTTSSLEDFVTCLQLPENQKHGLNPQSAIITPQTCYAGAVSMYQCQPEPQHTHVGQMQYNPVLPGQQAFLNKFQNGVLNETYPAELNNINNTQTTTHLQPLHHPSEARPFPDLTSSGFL
Peroxisome proliferator-activated receptor gamma (Homo sapiens), sequence (P37231 whole entry, looked up): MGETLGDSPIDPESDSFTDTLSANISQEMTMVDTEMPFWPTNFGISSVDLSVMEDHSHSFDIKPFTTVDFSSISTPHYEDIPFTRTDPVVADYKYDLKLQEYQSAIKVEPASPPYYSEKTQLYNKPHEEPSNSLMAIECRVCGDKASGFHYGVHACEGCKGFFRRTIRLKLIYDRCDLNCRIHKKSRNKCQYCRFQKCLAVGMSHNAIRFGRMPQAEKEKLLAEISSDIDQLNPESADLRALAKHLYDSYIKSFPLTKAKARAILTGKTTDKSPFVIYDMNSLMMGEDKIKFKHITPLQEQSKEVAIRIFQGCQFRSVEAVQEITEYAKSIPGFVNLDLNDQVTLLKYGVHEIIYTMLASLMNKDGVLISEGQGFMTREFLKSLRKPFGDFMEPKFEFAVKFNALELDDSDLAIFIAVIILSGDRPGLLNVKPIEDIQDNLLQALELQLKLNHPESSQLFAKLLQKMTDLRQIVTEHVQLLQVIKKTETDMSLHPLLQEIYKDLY
Aromatase (Homo sapiens), sequence (P11511 whole entry, looked up): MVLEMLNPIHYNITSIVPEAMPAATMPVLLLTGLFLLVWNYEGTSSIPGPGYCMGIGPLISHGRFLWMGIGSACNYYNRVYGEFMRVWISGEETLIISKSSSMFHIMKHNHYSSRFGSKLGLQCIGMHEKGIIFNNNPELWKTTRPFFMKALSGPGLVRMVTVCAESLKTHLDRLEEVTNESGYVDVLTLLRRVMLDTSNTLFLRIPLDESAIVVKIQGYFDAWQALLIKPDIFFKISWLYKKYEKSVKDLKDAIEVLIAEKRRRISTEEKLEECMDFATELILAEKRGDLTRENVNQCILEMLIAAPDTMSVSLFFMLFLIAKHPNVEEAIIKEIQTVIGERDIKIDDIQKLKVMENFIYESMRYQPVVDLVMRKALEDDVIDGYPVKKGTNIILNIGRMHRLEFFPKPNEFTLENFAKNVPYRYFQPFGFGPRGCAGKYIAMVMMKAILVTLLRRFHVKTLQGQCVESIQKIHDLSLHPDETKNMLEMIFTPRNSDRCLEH

SMILES | Potency [1] | Potency [2] | Potency [3] | Potency [4] | Potency [5] | Potency [6] | Potency (Aromatase (Homo sapiens)) | Potency [7] | Potency [8] | Potency [9] | outcome [10] | outcome [11] | outcome [12] | outcome [13] | outcome [14] | outcome [15] | outcome [16] | Potency [17] | Potency [18] | Potency [19]
Nc1ccc(O)c(C(=O)O)c1 | inactive | inactive | inactive | inactive and 68.6 µM (active) | inactive | inactive | inactive | inactive | inactive | inactive | inactive | inactive | inactive | inactive | inactive | inactive | inactive |  |  | 
NC(=O)c1cnccn1 | inactive | inactive | inactive | inactive | inactive | inactive | inactive | inactive | inactive | inactive | inactive | inactive | inactive | inactive | inactive | inactive | inactive |  |  | 
O=C(O)c1cc(N=Nc2ccc(S(=O)(=O)Nc3ccccn3)cc2)ccc1O |  | inactive |  |  |  | 34.5 µM (active) | inactive | 34.5 µM (active) and 30.6 µM (active) | inactive | inactive and 27.4 µM (active) and 30.6 µM (active) | inactive | inactive | inactive | inactive | inactive | inactive | inactive |  |  | 
CC(C)[C@@H]1CC[C@@H](C)C[C@H]1O |  | inactive |  |  |  | inactive | inactive | inactive | inactive | inactive | inactive | inactive | inactive | inactive | inactive |  | inactive | inactive | inactive | 
CC(O)CN(CCN(CC(C)O)CC(C)O)CC(C)O (centres undefined) |  | inactive |  |  |  | inactive | inactive | inactive | inactive | inactive | inactive | inactive | inactive | inactive | inactive | inactive | inactive |  |  | inactive
OCCc1ccccc1 |  | inactive |  |  |  | inactive | inactive | inactive | inactive | inactive | inactive | inactive | inactive | inactive | inactive | inactive | inactive | inactive | inactive | inactive
C/C=C/c1ccc(OC)cc1 |  | inactive |  |  |  | inactive | inactive | inactive | inactive | inactive | inactive |  | inactive | inactive | inactive | inactive | inactive | inactive | inactive | inactive
O=NO |  | inactive |  |  |  | inactive | inactive | inactive | inactive | inactive |  |  | inactive | inactive | inactive | inactive | inactive | inactive | inactive | inactive
C[C@]12C=CC(=O)C=C1CC[C@@H]1[C@@H]2[C@@H](O)C[C@@]2(C)[C@H]1CC[C@]2(O)C(=O)CO |  | inactive | inactive | inactive |  | inactive | inactive | inactive | inactive | inactive |  |  | inactive | inactive | inactive | inactive | inactive | inactive | inactive | inactive
N=C(N)c1ccc(OCCCCCOc2ccc(C(=N)N)cc2)cc1 | 12 µM [inconclusive] (active) and 15.4 µM [inconclusive] (active) and 46.8 µM [inconclusive] (active) | inactive | inactive |  | 11.9 µM (active) and 46.4 µM (active) | inactive | 26.1 µM (active) | inactive |  | inactive | inactive |  | inactive | inactive | inactive | inactive | inactive | 26.6 µM (active) and 60.8 µM (active) and 58.4 µM (active) | inactive | 
O=S(=O)(O)c1ccc2cc(O)ccc2c1 |  | inactive |  |  |  | inactive | inactive | inactive | inactive | inactive | inactive | inactive | inactive | inactive | inactive | inactive | inactive | inactive | inactive | inactive
O=C(c1ccccc1)C(O)c1ccccc1 (centres undefined) |  | inactive |  |  |  | inactive | inactive | inactive | inactive | inactive | inactive | inactive | inactive | inactive | inactive | inactive | inactive | inactive | inactive | inactive
O=C(C1CCCCC1)N1CC(=O)N2CCc3ccccc3C2C1 (centres undefined) |  | inactive |  |  |  | inactive | inactive | inactive | inactive | inactive | inactive | inactive | inactive | inactive | inactive | inactive | inactive | inactive | inactive | inactive
CNC[C@H](O)c1cccc(O)c1 |  | inactive and 3.89 µM (active) |  |  |  | inactive | inactive | inactive | inactive | inactive |  |  | inactive | inactive | inactive |  | inactive | inactive | inactive | 
O=C(O)/C=C\C(=O)O |  |  |  |  |  |  |  |  |  |  |  |  | inactive | inactive | inactive | inactive | inactive |  |  | 
O=C(O)c1cccnc1 |  | inactive |  |  |  | inactive | inactive | inactive | inactive | inactive |  |  | inactive | inactive | inactive | inactive | inactive | inactive | inactive | inactive
c1ccc2[nH]ccc2c1 |  | inactive |  |  |  | inactive | inactive | inactive | inactive and 30.1 µM (active) and 27.3 µM (active) | inactive | inactive | inactive | inactive | inactive | inactive | inactive | inactive | inactive | inactive | 
O=C(O)c1cccc([N+](=O)[O-])c1 |  | inactive |  |  |  | inactive | inactive | inactive | inactive | inactive |  |  | inactive | inactive | inactive | inactive | inactive | inactive | inactive | 
